Source: PubChem BioAssay (National Center for Advancing Translational Sciences (NCATS))
In the library only some 10% were active in any assay of this set; here they are far more common.
HPGD block: inhibitors of human 15-hydroxyprostaglandin dehydrogenase (HPGD); P15428; purified HPGD, NADH fluorescence kinetic, PGE2 substrate; Potency, µM, for inactives: at the top dose activity change, negative = inhibition, actives largely listed as inhibitors; actives 4.3% (n = 150,000); note: potency is the fitted concentration of half-maximal effect
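20 nM HPGD preincubated 15 min at room temperature with compound in 50 mM Tris-HCl pH 8, 0.01% Tween 20. Started with 1 mM NAD+ and 30 uM prostaglandin E2; NADH fluorescence (360/450 nm) read 5 times over 30-s intervals, last minus first.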
Luc counter: Kinase-Glo luciferase inhibition (counter-screen); Q27757; Kinase-Glo luciferase, ATP luminescence, 8 min; Potency, µM (highest dose often 38.3 µM), without a hit: top-dose activity change, negative = inhibition, hits mostly inhibitors; actives 0.28% (n = 200,000); active = well fitted inhibition curve with a large enough effect; inconclusive = small, poorly fitted or top-dose-only effect; note: potency is the fitted concentration of half-maximal effect; nearly all actives have a fitted effect of over 60% in size
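Compound is pinned into ATP-containing buffer (10 uM ATP, imidazole pH 7.2, 7 mM MgCl2). Kinase-Glo luciferase reagent is then added. Light output is recorded following an 8-min room-temperature incubation.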
ALDH1A1 inh: ALDH1A1 (human) enzyme inhibition; P00352; Purified ALDH1A1, NADH fluorescence, propionaldehyde substrate; Potency, µM (series often up to 75.3 µM), for the others: at the top dose activity, negative = inhibition, hits mostly inhibitors; actives 7.3% (n = 220,000); AID 1030;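 note: potency is the fitted concentration of half-maximal effect; plate controls were no enzyme wells and a reference inhibitor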
Target sequence (P00352 whole entry, looked up): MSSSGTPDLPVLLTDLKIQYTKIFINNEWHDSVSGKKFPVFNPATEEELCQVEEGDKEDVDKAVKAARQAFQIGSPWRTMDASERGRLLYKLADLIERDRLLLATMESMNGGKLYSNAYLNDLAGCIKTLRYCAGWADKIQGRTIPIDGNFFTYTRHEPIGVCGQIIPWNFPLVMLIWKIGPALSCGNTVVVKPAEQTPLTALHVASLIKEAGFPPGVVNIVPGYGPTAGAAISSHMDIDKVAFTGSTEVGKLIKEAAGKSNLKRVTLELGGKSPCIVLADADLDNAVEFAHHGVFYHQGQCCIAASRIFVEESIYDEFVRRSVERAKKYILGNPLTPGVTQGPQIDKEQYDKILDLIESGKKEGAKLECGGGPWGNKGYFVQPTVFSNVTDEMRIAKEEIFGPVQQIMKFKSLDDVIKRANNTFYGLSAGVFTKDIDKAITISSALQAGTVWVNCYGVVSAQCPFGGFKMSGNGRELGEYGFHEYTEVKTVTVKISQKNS
PNC inhibitor: inhibitors of perinucleolar compartment assembly. activity change (PNC), negative = inhibition, % at 10 µM. actives 3.1% (n = 140,000). PC3M PTB-GFP, PNC prevalence imaging, 16 h; active compounds read low;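 active = readout at or below -70, meaning at least 70% loss of cells showing the perinucleolar compartment, a nuclear body marking cancer cells; inconclusive = readout between -30 and a set limit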;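 note: plate controls were DMSO wells for no effect and camptothecin positive control wells for full effect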
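PC3M cells stably expressing PTB-GFP, 750–1000 cells/well, treated 16 h at 37 °C with compound (23 nl of library stock), in duplicate. After paraformaldehyde fixation and Hoechst stain, imaged at 20x; PNC prevalence scored by image analysis.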
Lamin A splicing: changes lamin A minigene splicing in HeLa cells. HeLa LMNA splicing GFP/RFP minigene ratio, 48 h. Potency, µM (highest dose often 46.1 µM), without a hit: at the top dose ratio change, negative = inhibition, usual class: inhibitors. actives 0.01% (n = 200,000); active = well fitted inhibition curve with a large enough effect in the signal ratio, with a control signal flat, not every such curve was filed as active; inconclusive = small, poorly fitted or top-dose-only effect, or effect the other way, or a change in a side signal; the % refers to the signal ratio; note: potency is the fitted concentration of half-maximal effect
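Read-out is the ratio of GFP to DsRed2 object intensity, acquired by 488 nm laser-scanning cytometry on HeLa lamin A-EGFP minigene reporter cells. Compound incubation 48 hrs at 37 °C in Opti-MEM with 2% FBS; DMSO 0.5% final.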
* = called active by the depositor; ? = inconclusive; . = no result given; [ ] = another dose, or the depositor's remark. Unless noted, calls come from the whole dose curve; as a rule, active = well fitted inhibition curve with a large enough effect (not every such curve was filed as active); inconclusive = small, poorly fitted or top-dose-only effect, or another doubt; inactive = no such curve, though single readings can be large or run the other way. Unless noted, % is set by controls: 0 for no effect and ±100 for the full control effect.

SMILES	HPGD block	Luc counter	ALDH1A1 inh	PNC inhibitor	Lamin A splicing
CCC(=O)N1CCc2cc(S(=O)(=O)NCCN3CCC(C)CC3)ccc21	-1%	0%	-3%	20	-1%
S=c1[nH]nc(-c2ccc(Cl)cc2)n1Cc1ccccc1	?	-6%	11µM*	5	6%
CC1=C(C(=O)OCC(C)C)C(c2cccc(F)c2)N2C(=O)C(C)SC2=N1 (centres undefined)	?	-1%	0.45µM*	?	5%
O=C(CN1CCCCCC1)Nc1cccc(Br)c1	-19%	-3%	-9%	26	1%
O=C(CSc1nc2ccccc2c(=O)n1-c1ccc(SC(F)F)cc1)Nc1ccc(N2CCOCC2)cc1	.	1%	10µM*	.	.
O=C1CCCCC1c1cccc2ccccc12 (centres undefined)	0%	.	10%	-11	.
COc1ccc(CCNC(=O)CSc2nc3nc(C)c(Cc4ccc(C)cc4)c(C)n3n2)cc1OC	.	.	.	.	0%[46 µM]
c1cncc(-c2nc(NCCN3CCOCC3)c3ccccc3n2)c1	-8%	-1%	-6%	.	?
CCCNC(=O)C1CCN(c2ccc(S(=O)(=O)N3CCOCC3)cc2Cl)CC1	16µM*	1%	6%	?	?
Cc1nc2scc(-c3cccs3)c2c(=O)n1CC(=O)O	-30%	-1%	3%	-80*	0%
Cc1ccc(CCC(=O)Nc2nccs2)o1	28µM*	-3%	?	44	13%
CN1CC(=O)N(CC(=O)Nc2cc(Cl)cc(Cl)c2)C1=O	.	-1%	10µM*	.	?
CCOC(=O)CSc1cn2c(n1)CCC2	?	1%	1%	-100*	-15%
C=C(C)C1Cc2nc(N)nc(C)c2C1 (centres undefined)	?	-7%	?	-7	5%
C/C(=C\c1ccc(C)o1)C(=O)c1c(C)cc(C)[nH]c1=O	.	3%	?	.	17%[9.22 µM]
Cc1noc(C)c1-c1cc(NCCN2CCOCC2)ncn1	.	.	20µM*	.	0%
CCC(C)NC(C(=O)Nc1ccc(Cl)c([N+](=O)[O-])c1)c1ccccc1 (centres undefined)	1%	1%	?	23	-6%
CCc1cccc2c(C(=S)N3CCCC3)c[nH]c12	.	0%	-9%	.	.
CCCCn1c2c(c(=O)n(C)c1=O)C(c1ccc(OC)cc1)N1CCCCCC1=N2 (centres undefined)	-11%	-7%	0.14µM*	-6	2%
Cc1cccc(-c2cc3c(nn2)-c2ccccc2C3=O)c1	-13%	?	?	12	1%
CCSc1nc(-c2ccccc2)c(C#N)c(=O)[nH]1	28µM*	9%	?	29	-10%
CCc1c(C)nc2ncnn2c1N1CCCC(C(=O)NCc2ccc3c(c2)OCO3)C1 (centres undefined)	-17%	0%	-6%	-22	?
COc1ccc(OC)c(C2NC(=S)NC(C)=C2C(=O)Nc2ccccn2)c1 (centres undefined)	.	4%	-4%	.	7%[46 µM]
CCn1cc(SCC(=O)N2CCOCC2)c2ccccc21	-4%	0%	4%	?	-4%
Cc1ccc(N/C=C(\C2OC(=O)c3ccccc32)[N+](=O)[O-])c(C)c1 (centres undefined)	.	1%	3.5µM*	.	.
SMILES	HPGD block	Luc counter	ALDH1A1 inh	PNC inhibitor	Lamin A splicing
O=c1cc(-c2ccc(O)cc2)oc2cc(O)ccc12	?	-17%	?	.	.
NNC(=O)c1cccc(COc2cccc(Br)c2)c1	-8%	0%	3.2µM*	18	-13%
O=c1nc2ccccc2c(NS(=O)(=O)c2ccccc2)n1-c1ccccc1	-21%	0%	0.89µM*	9	17%
Cc1ccc(C)c(S(=O)(=O)c2cn(Cc3ccccc3)c3cc(N4CCCC4)c(F)cc3c2=O)c1	.	.	.	.	-7%[46 µM]
CCOC(=O)c1c(C)oc2nc(C)nc(NCc3ccccc3Cl)c12	.	.	.	.	-4%[46 µM]
c1cncc(Nc2nc(-c3cccs3)cs2)c1	?	-1%	7.9µM*	?	-1%
COn1c2c(c3c4no[n+]([O-])c4ccc31)CCCC2	-16%	-3%	-5%	?	3%
Cc1onc(-c2ccccc2Cl)c1C(=O)NC(=S)NCCc1ccccc1	-8%	0%	1%	-30	9%
c1ccc(-n2nnnc2OCCOc2nnnn2-c2ccccc2)cc1	-6%	1%	2.5µM*	7	11%
COC(=O)N1CCC2(CCN(C(=O)NC(C)C)CC2)CC1	-8%	1%	5%	.	.
CCOc1ccccc1NC(=O)CN1C(=O)C2(SCC(=O)N2c2ccc(C)cc2)c2ccccc21 (centres undefined)	.	.	.	.	-22%[46 µM]
COc1cccc([C@@H]2Nc3ccc(C(=O)O)cc3[C@@H]3C=CC[C@@H]32)c1OC	.	.	.	.	16%[46 µM]
Cc1nc(NS(=O)(=O)c2ccccc2)sc1C(C)(C)C	-10%	1%	5µM*	?	?
O=[N+]([O-])c1ccc(NCCCNS(=O)(=O)c2ccc(Cl)cc2)c(Cl)c1	-14%	0%	1%	-21	16%
CCN(CC)C(=O)C1=C(C)NC(=S)NC1c1cccs1 (centres undefined)	.	0%	?	.	.
CCCCc1cc(=O)oc2cc(O)cc(O)c12	.	7%	?	.	.
Fc1ccc(/C=N/n2c(-c3cccs3)n[nH]c2=S)cc1	4µM*	20%	14µM*	12	8%
COc1cccc(C(=O)N2CCN(Cc3cccc(F)c3)CC2)c1	-1%	-3%	18µM*	-6	0%
O=C(CSc1nnnn1-c1cccnc1)Nc1ccc(OCc2ccccc2)cc1	-12%	-6%	4µM*	-28	2%
